In PubChem BioAssay (EPA / NIEHS):
The source made the active and inactive calls. Rule for the calls: active = hit-call score of the fitted dose curve at least 0.9, where 1 is the maximum; inactive = score below 0.9.

Experiments:
[1] = target: Hypoxia-inducible factor 1-alpha (Homo sapiens) (UniProt Q16665); test: ATG_HIF1a_CIS: Attagene CIS-FACTORIAL HepG2 Assay for human Hypoxia Inducible Factor 1 (HIF1A) (AID 2282951); conditions: HepG2 Attagene cis-factorial HIF1a reporter transcription; actives raise or lower the signal
Chain of Hypoxia-inducible factor 1-alpha (Homo sapiens) (Q16665 whole entry, looked up): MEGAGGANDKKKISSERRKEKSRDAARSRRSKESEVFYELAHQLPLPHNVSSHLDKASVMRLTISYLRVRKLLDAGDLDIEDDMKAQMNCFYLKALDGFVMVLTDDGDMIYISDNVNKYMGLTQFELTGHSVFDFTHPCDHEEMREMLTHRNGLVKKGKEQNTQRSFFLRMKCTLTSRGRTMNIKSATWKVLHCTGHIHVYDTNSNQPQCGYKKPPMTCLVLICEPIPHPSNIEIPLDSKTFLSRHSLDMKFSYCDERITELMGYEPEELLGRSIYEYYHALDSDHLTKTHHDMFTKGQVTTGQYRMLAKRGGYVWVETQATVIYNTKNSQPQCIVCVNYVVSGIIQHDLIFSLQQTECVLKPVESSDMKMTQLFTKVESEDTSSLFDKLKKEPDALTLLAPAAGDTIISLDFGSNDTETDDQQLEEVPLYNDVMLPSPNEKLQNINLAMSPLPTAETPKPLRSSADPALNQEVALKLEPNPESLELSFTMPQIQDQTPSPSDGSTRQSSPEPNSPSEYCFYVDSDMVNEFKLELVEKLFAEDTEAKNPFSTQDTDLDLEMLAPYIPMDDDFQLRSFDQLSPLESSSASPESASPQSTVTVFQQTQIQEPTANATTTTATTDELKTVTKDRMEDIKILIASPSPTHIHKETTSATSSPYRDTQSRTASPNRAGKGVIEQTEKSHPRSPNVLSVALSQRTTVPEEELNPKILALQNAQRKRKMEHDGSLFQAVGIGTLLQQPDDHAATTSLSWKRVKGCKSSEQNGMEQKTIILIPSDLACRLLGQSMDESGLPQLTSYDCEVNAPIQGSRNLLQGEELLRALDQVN
How it was run: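 After 24 h chemical exposure of reporter-transfected HepG2 cells, reporter cDNA was PCR-amplified, labelled by 6-FAM primer extension (2 min 95 C, 20 s 68 C, 10 min 72 C), HpaI-cut (2 h, 37 C) and analysed by CE.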

[2] = target: Heat shock factor protein 1 (Homo sapiens) (UniProt Q00613); test: ATG_HSE_CIS: Attagene CIS-FACTORIAL HepG2 Assay for human Heat Shock Transcription Factor 1 (HSE) (AID 2282953); conditions: HepG2 HSE cis-reporter, Attagene RNA transcription; actives raise or lower the signal
Chain of Heat shock factor protein 1 (Homo sapiens) (Q00613 whole entry, looked up): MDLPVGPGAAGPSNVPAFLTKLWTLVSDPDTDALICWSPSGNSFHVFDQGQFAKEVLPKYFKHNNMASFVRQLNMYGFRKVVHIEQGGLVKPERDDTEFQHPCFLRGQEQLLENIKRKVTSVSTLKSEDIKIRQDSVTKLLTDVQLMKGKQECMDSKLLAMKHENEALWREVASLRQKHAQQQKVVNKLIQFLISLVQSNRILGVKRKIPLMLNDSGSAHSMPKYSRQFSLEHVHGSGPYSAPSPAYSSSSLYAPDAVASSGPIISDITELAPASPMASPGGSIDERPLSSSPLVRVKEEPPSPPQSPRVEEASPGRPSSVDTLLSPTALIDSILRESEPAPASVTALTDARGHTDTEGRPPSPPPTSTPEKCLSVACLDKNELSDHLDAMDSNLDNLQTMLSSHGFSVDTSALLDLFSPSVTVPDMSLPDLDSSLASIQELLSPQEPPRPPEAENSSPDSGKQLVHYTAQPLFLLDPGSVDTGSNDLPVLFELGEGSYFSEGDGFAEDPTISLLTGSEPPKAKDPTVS
How it was run: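 Reporter mRNA induction in HepG2 is measured 24 h after dosing, using transiently transfected multiplexed cis-regulated reporter units. Signal comes from capillary electrophoresis of labelled RT-PCR products, with DMSO as negative control.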

[3] = ATG_MRE_CIS: Attagene CIS-FACTORIAL HepG2 Assay for human Metal Responsive Element (MRE) (AID 2282954); conditions: HepG2 MRE cis-reporter transcription, Attagene multiplex; actives raise or lower the signal
How it was run: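 HepG2 cells transiently transfected with multiple cis-element reporter units measure endogenous MTF1-driven transcription. After 24 h compound exposure, reporter mRNA is quantified by RT-PCR with 6-FAM labelling, HpaI digestion and capillary electrophoresis; bidirectional fits versus DMSO.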

[4] = ATG_PBREM_CIS: Attagene CIS-FACTORIAL HepG2 Assay for human Phenobarbital-responsive Enhancer Module (PBREM) (AID 2282955); conditions: HepG2 PBREM cis-reporter, Attagene multiplexed transcription; actives raise or lower the signal
How it was run: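 Measures endogenous factor action on a phenobarbital-responsive enhancer module. HepG2 transiently carrying cis reporters, 24 h treatment, mRNA read-out by RT-PCR plus capillary electrophoresis.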

[5] = target: Paired box protein Pax-6 (Homo sapiens) (UniProt P26367); test: ATG_Pax6_CIS: Attagene CIS-FACTORIAL HepG2 Assay for human Paired Box 6 (PAX6) (AID 2282956); conditions: HepG2 CIS-FACTORIAL PAX6 reporter transcription, RNA readout; actives raise or lower the signal
Chain of Paired box protein Pax-6 (Homo sapiens) (P26367 whole entry, looked up): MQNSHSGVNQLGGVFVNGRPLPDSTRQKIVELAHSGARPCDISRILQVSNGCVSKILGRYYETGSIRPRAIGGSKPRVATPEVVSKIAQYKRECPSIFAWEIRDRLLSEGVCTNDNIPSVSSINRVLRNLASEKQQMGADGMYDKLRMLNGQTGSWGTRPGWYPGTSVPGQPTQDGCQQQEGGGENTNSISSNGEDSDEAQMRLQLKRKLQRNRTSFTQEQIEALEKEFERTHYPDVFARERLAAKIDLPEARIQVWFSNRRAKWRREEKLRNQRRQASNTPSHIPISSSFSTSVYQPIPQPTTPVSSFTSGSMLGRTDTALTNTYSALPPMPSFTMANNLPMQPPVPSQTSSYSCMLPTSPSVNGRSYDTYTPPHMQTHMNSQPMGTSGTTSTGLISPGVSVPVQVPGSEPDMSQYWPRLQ
How it was run: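 Transient MRTU transfection of HepG2 → compound exposure 24 h → TriZol RNA, oligo(dT) RT → PCR, 6-FAM primer extension, HpaI cut → capillary electrophoresis; activity fitted both directions against DMSO.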

[6] = ATG_PXRE_CIS: Attagene CIS-FACTORIAL HepG2 Assay for human Pregnane X Receptor Element (PXRE) (AID 2282957); conditions: HepG2 Attagene CIS-FACTORIAL PXRE reporter, mRNA; actives raise or lower the signal
How it was run: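 Cells: HepG2, transiently transfected reporter units under cis promoter control. Exposure: 24 h. Detection: reporter mRNA via RT-PCR/CE fluorescence; bidirectional fitting, DMSO-referenced.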

[7] = ATG_PPRE_CIS: Attagene CIS-FACTORIAL HepG2 Assay for human Peroxisome Proliferator-activated Response Element (PPRE) (AID 2282958); conditions: HepG2 PPRE cis-element reporter, Attagene transcription factor profiling; actives raise or lower the signal
How it was run: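 PPRE activity in HepG2: transient cis-reporter transfection, 24 h compound incubation, reporter mRNA by RT-PCR and CE fluorescence; gain/loss fitted against DMSO.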

[8] = ATG_RORE_CIS: Attagene CIS-FACTORIAL HepG2 Assay for human RAR-related Orphan Receptor Element (RORE) (AID 2282959); conditions: HepG2 Attagene cis-factorial RORE reporter, mRNA; actives raise or lower the signal
How it was run: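 A 24-hour exposure of transfected HepG2 hepatoma cells precedes RNA isolation and reporter RT-PCR. Labeled products are digested with HpaI and resolved by capillary electrophoresis, with gain or loss of signal scored relative to DMSO.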

[9] = ATG_Sox_CIS: Attagene CIS-FACTORIAL HepG2 Assay for human SRY-box transcription factor (SOX) (AID 2282960); conditions: HepG2 Attagene cis-factorial SOX reporter, mRNA; actives raise or lower the signal
How it was run: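 HepG2, cis reporter units, 24 h exposure. Reporter mRNA: RT-PCR → FAM labelling → HpaI → CE fluorescence. Bidirectional fit vs DMSO.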

[10] = target: Hepatocyte nuclear factor 6 (Homo sapiens) (UniProt Q9UBC0); test: ATG_HNF6_CIS: Attagene CIS-FACTORIAL HepG2 Assay for human Hepatocyte Nuclear Factor 6 (HNF6) (AID 2282952); conditions: HepG2 Attagene cis-factorial HNF6 reporter transcription; actives raise or lower the signal
Chain of Hepatocyte nuclear factor 6 (Homo sapiens) (Q9UBC0 whole entry, looked up): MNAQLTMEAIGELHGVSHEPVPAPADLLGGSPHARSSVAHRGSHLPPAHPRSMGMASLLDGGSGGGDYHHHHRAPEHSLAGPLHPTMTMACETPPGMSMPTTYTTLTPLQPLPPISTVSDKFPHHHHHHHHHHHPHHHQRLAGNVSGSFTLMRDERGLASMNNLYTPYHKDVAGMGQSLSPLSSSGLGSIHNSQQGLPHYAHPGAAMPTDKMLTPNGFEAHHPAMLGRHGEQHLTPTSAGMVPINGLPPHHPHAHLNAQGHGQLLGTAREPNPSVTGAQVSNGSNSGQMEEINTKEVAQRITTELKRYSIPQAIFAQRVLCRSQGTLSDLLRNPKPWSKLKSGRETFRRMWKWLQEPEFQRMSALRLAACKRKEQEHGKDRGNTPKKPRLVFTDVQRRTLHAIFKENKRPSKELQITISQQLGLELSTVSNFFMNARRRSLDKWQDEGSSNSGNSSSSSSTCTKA
How it was run: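 Multiplexed mRNA reporter assay in transfected HepG2; 24 h dosing; RT-PCR plus capillary electrophoresis fluorescence; DMSO-referenced bidirectional curve fitting.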

| SMILES | outcome [1] | outcome [2] | AC50 [3] | AC50 [4] | outcome [5] | AC50 [6] | AC50 [7] | AC50 [8] | outcome [9] | outcome [3] | outcome [8] | outcome [4] | outcome [6] | outcome [7] | outcome [10] |
| --- | --- | --- | --- | --- | --- | --- | --- | --- | --- | --- | --- | --- | --- | --- | --- |
| Oc1c(Br)cc(Br)cc1Br | inactive | inactive | 78.7 µM (active) | 20.9 µM (active) | inactive | 5.82 µM (active) | 51.2 µM (active) | 40.6 µM (active) | inactive | – | – | – | – | – | – |
| O=NN1CCCCCC1 | inactive | inactive | – | – | inactive | 53 µM (active) | – | – | inactive | inactive | inactive | – | – | – | – |
| O=[N+]([O-])c1c2ccccc2cc2ccccc12 | inactive | – | – | – | inactive | 3.8 µM (active) | – | – | inactive | inactive | inactive | inactive | – | – | – |
| Brc1c(Br)c(Br)c(Oc2c(Br)c(Br)c(Br)c(Br)c2Br)c(Br)c1Br | inactive | inactive | – | – | inactive | – | – | – | inactive | inactive | – | inactive | inactive | inactive | – |
| BrCC(Br)c1ccccc1 (centres undefined) | inactive | inactive | – | – | inactive | 27.3 µM (active) | – | – | inactive | inactive | inactive | – | – | inactive | – |
| O=C(CCl)NCO | inactive | inactive | – | – | inactive | – | – | – | inactive | inactive | inactive | inactive | inactive | inactive | – |
| Clc1cnc(Oc2ccc(Oc3ncc(Cl)cc3Cl)cc2)c(Cl)c1 | – | inactive | – | – | inactive | 9.96 µM (active) | – | – | inactive | inactive | – | inactive | – | inactive | inactive |
| C1CCC(C2CCCCC2)CC1 | inactive | inactive | – | – | inactive | – | – | – | inactive | inactive | inactive | inactive | inactive | inactive | – |
| CCN(CCO)CCO | inactive | inactive | – | – | inactive | 27.2 µM (active) | – | – | inactive | inactive | inactive | inactive | – | inactive | – |
